Test system: Vero E6 infected with SARS-CoV-2
Experiment: inhibition of SARS-CoV-2 cytopathic effect; higher = more antiviral protection, active = above 15
Conditions: 48 h

Measured: inhibition of SARS-CoV-2 cytopathic effect

CCCCc1ccc2[nH]c(NC(=O)OC)nc2c1 [parbendazole]
inactive: 1 nM 0.24% | 8.33 nM 0.63% | 100 nM -0.29% | 833.33 nM -0.99% | 10000 nM -1.63%

CC(C)(C)NC[C@H](O)c1ccc(O)cc1Cl [meluadrine]
inactive: 1 nM -1.16% | 8.33 nM 1.91% | 100 nM 1.61% | 833.33 nM -2.53% | 10000 nM -3.94%

CC(Cc1ccccc1)(NC(=O)CN)c1ccccc1 (stereo not given) [remacemide]
inactive: 1 nM 0.2% | 8.33 nM 0.62% | 100 nM -0.89% | 833.33 nM 0.88% | 10000 nM 0.24%

COc1ccccc1N1CCN(CC(O)COc2cc(OC)c(OC)c(OC)c2)CC1 (stereo not given) [enciprazine]
inactive: 1 nM 0.76% | 8.33 nM 1.14% | 100 nM 0.33% | 833.33 nM -0.53% | 10000 nM -2.4%

N[C@@H](C(=O)N[C@@H]1C(=O)N2C(C(=O)O)=C(Cl)CC[C@H]12)c1ccccc1 [loracarbef]
inactive: 1 nM 7.18% | 8.33 nM 4.02% | 100 nM 2.95% | 833.33 nM 1.17% | 10000 nM 5.45%

COC(=O)CCc1ccc(OCC(O)CNC(C)C)cc1 (stereo not given) [esmolol]
inactive: 1 nM 0.17% | 8.33 nM 0.64% | 100 nM -0.39% | 833.33 nM 0.07% | 10000 nM -0.39%

CC(=O)N(C)c1cc(-c2ccnc3c(C(=O)c4cccs4)cnn23)ccc1F [lorediplon]
inactive: 1 nM 0.42% | 8.33 nM -0.41% | 100 nM 1.97% | 833.33 nM 1.05% | 10000 nM 1.78%

Cc1ccc(N(CC2=NCCN2)c2cccc(O)c2)cc1 [phentolamine]
inactive: 1 nM -1.41% | 8.33 nM 0.07% | 100 nM -0.25% | 833.33 nM 1.86% | 10000 nM -4.23%

CNCCCOc1cc(F)c(-c2c(Cl)nc3ncnn3c2N[C@@H](C)C(F)(F)F)c(F)c1 [cevipabulin]
inactive: 1 nM 1.36% | 8.33 nM 1.13% | 100 nM 2.89% | 833.33 nM 6.1% | 10000 nM -0.76%

CC(=O)NO [acetohydroxamic-acid]
inactive: 1 nM 4.31% | 8.33 nM 3.09% | 100 nM -3.04% | 833.33 nM 2.55% | 10000 nM 3.32%

CCCCC1C(=O)N(c2ccccc2)N(c2ccccc2)C1=O [phenylbutazone]
inactive: 1 nM -0.14% | 8.33 nM 0.89% | 100 nM 0.31% | 833.33 nM 0.4% | 10000 nM 0.88%

CN(C)C(=O)[C@H](O)[C@H](Cc1ccccc1)NC(=O)c1cc2cc(Cl)ccc2[nH]1
inactive: 1 nM 0.8% | 8.33 nM -0.29% | 100 nM -0.45% | 833.33 nM 1.2% | 10000 nM 4.47%

C[C@H]1O[C@@H](O[C@H]2[C@@H](O)C[C@H](O[C@H]3[C@@H](O)C[C@H](O[C@H]4CC[C@@]5(C)[C@H](CC[C@@H]6[C@@H]5C[C@@H](O)[C@]5(C)[C@@H](C7=CC(=O)OC7)CC[C@]65O)C4)O[C@@H]3C)O[C@@H]2C)C[C@H](O)[C@@H]1O [digoxin]
inactive: 1 nM -0.14% | 8.33 nM -0.96% | 100 nM -7.12% | 833.33 nM -13.3% | 10000 nM -14.5%

N=C(N)NC(=O)c1cnccn1 [pyrazinoylguanidine]
inactive: 1 nM 0.04% | 8.33 nM -6.78% | 100 nM -2.28% | 833.33 nM -5.59% | 10000 nM -0.5%

CCCNC(=O)N1N=C(c2ccc(N)cc2)c2cc3c(cc2C1C)OCO3 (stereo not given)
inactive: 1 nM -4.65% | 8.33 nM -0.41% | 100 nM 1.6% | 833.33 nM 0.9% | 10000 nM 4.48%

Cn1c2c(c3ccccc31)CCNCC2
inactive: 1 nM 3.79% | 8.33 nM 2.27% | 100 nM -0.51% | 833.33 nM 0.96% | 10000 nM -0.01%

COc1ccc(/C=C\c2cc(OC)c(OC)c(OC)c2)cc1OP(=O)(O)O [fosbretabulin]
inactive: 1 nM 0.43% | 8.33 nM 0.77% | 100 nM -1.34% | 833.33 nM -0.84% | 10000 nM -0.38%

C[C@H](N)C(=O)N[C@@H](CCC(N)=O)C(=O)O [dipeptamin]
inactive: 1 nM -0.51% | 8.33 nM 1.67% | 100 nM -0.9% | 833.33 nM 0.75% | 10000 nM 0.66%
